Measured values as given in PubChem BioAssay (NCATS).
Records with an inconclusive call do not appear. The source made the active and inactive calls. Unless noted, the call rests on the fitted dose curve; in most records, active means well fitted curve in the direction sought with a large enough effect; inconclusive means small, poorly fitted or top-dose-only effect, or another doubt; inactive means no such curve, though single readings can be large; an effect the other way counts as inactive or inconclusive.

Assays:
[1] = target: Lysosomal acid glucosylceramidase (Homo sapiens) (UniProt P04062); assay: Glucocerebrosidase-p2 (AID 348; in the data active means potency below about 10 µM; further: potency means the concentration at half of the fitted maximal effect); settings: purified GBA, blue fluorogenic substrate, 40 min
How it was run: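 Compounds titrated from 0.6 nM upwards against 0.2 nM enzyme in pH 5.9 citric acid/KH2PO4, taurocholate, tween-20; blue fluorogenic substrate 80 uM, 40 min room temperature, stopped and read Ex 365/Em 440 for AC50.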

[2] = AP1 Signaling Pathway (AID 357; active means well fitted curve in either direction with a large enough effect, not every such curve was filed as active; further: on the % scale 0 is the no-effect control and ±100 the full control effect); settings: ME-180 AP-1-bla reporter, EGF-induced, beta-lactamase ratio, 5 h; at 7.69 µM (top of the series) unless noted
How it was run: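 AP-1-bla ME-180 cells with beta-lactamase reporter under AP-1 response element, stimulated with EC50 EGF; compounds titrated, 5 hours at 37 degrees Celsius. CCF4 read at 460/530 nm ratio; positive and negative modulators judged by AC50.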

[3] = target: Cytochrome P450 1A2 (Homo sapiens) (UniProt P05177); assay: p450-cyp1a2 (AID 410; calls by dose curve; further: potency means the concentration at half of the fitted maximal effect;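 on activity change, negative = inhibition: -100% = full effect of reference inhibitor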); settings: recombinant CYP1A2, luciferin-ME demethylation, luminescence; series mostly up to 57 µM
How it was run: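 Human CYP1A2 (20nM) demethylated Luciferin-ME at its Km (100uM) in 100mM KPO4. After 10 min compound preincubation, NADPH regeneration ran the reaction 60 min at room temperature. Luciferin was read by luminescence, normalized to 57 uM furafylline.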

[4] = Stat Signaling Pathway (AID 446; active means well fitted curve in either direction with a large enough effect, not every such curve was filed as active;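 further: ME-180 cervical cancer cells given 40 pM IL-6 alongside compound; SIE-controlled beta-lactamase reporter measured as 460/530 nm FRET emission ratio; on the % scale 0 is the no-effect control and ±100 the full control effect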); settings: ME-180 SIE beta-lactamase reporter, IL-6 stimulated, 5 h; at 7.69 µM (top of the series) unless noted
How it was run: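 ME-180 cells carrying a SIE-driven beta-lactamase reporter are stimulated with 40 pM IL-6 for 5 h at 37C in the presence of compound. The 460/530 nm FRET substrate ratio is read after 2.5 h at RT. Data are normalised to 300 pM IL-6 and to 125 nM JAK inhibitor controls.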

[5] = target: Glucocorticoid receptor (Homo sapiens) (UniProt P04150); assay: GR-GFP Redistribution (AID 450;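 active means compounds whose dose series gives a full or clear partial fitted curve of increased nuclear translocation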; further: potency means the concentration at half of the fitted maximal effect); settings: U2OS GR-GFP nuclear translocation, laser cytometry, 2 h
[6] = target: Glucocorticoid receptor (Homo sapiens) (UniProt P04150); assay: GR-EFC Redistribution (AID 451; calls by dose curve; further: potency means the concentration at half of the fitted maximal effect); settings: CHO-K1 GR-EFC translocation, beta-gal luminescence, 2 h
How it was run: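 Translocation of GR-ED fusion to nuclear EA restores b-gal, read by luminescence after 1 h room-temperature detection. Engineered CHO-K1 biosensor cells, 1,000/well, exposed 2 h at 37 C to titrations up to 46 uM final.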

[7] = target: Mitogen-activated protein kinase 10 (Mus musculus) (UniProt Q61831); assay: JNK3 AlphaScreen Assay (AID 530; active means well fitted curve in either direction with a large enough effect, not every such curve was filed as active;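 further: kinase came from lysate of stimulated human HepG2 cells; signal reports phosphorylation of biotinylated GST-cJun 1-79 at Ser73 with 10 µM ATP; on the % scale 0 is the no-effect control and ±100 the full control effect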); settings: JNK3 lysate, c-Jun phosphorylation; series mostly up to 57.1 µM
How it was run: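 Room-temperature AlphaScreen kinase assay; pre-activated HepG2 lysate as JNK3 source, biotin-GST-cJun(1-79) substrate, 10 uM ATP, compound 15 min preincubation.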

[8] = target: 3',5'-cyclic-AMP phosphodiesterase 4B (Homo sapiens) (UniProt Q07343); assay: qHTS Assay for Inhibitors of PDE-IV (AID 607; active means well fitted activation curve with a large enough effect in the main read-out, with a control signal flat, not every such curve was filed as active; further: % of control where 0% means no effect); settings: HEK293 ACTOne CNG channel cells, membrane potential fluorescence; series mostly up to 22.9 µM
How it was run: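 HEK293 ACTOne cells with CNG channel (1000/well), endogenous PDE4; membrane potential dye, compounds up to 22.9 uM final. Fluorescence Ex 535/Em 590; RO 20-1724 (100 uM final) as reference.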

[9] = target: Cytochrome P450 3A4 (Homo sapiens) (UniProt P08684); assay: qHTS Assay for Inhibitors and Substrates of Cytochrome P450 3A4 (AID 884); settings: recombinant CYP3A4, Luciferin-PPXE luminescence; series mostly up to 57.1 µM; further: potency means the concentration at half of the fitted maximal effect; nearly all actives have a fitted effect of over 50% in size
How it was run: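 20 nM human CYP3A4 with 25 uM Luciferin-PPXE (at KM) in 200 mM KPO4, preincubated 10 min with compound; NADPH regeneration started a 60 min RT reaction. Luciferin detected by luminescence, normalized to 57 uM ketoconazole as full inhibition.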

[10] = target: Cytochrome P450 3A4 (Homo sapiens) (UniProt P08684); assay: qHTS Assay for Activators of Cytochrome P450 3A4 (AID 885); settings: recombinant CYP3A4, Luciferin-PPXE luminescence, 60 min; series mostly up to 57.1 µM; further: nearly all actives have a fitted effect of over 65% in size
How it was run: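 Human CYP3A4 (20 nM) with Luciferin-PPXE at 25 uM (its KM) in 200 mM KPO4; 10 min compound preincubation, then NADPH regeneration and 60 min reaction at RT. Luciferin read by luminescence; normalized to 57 uM ketoconazole full inhibition.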

[11] = target: Dual specificity protein kinase CLK4 (Homo sapiens) (UniProt Q9HAZ1); assay: qHTS Assay for Inhibitors of CDC-like Kinase 4 (Kinase-Glo Assay) (AID 1770); settings: recombinant Clk4, Kinase-Glo ATP depletion luminescence; series mostly up to 66.7 µM; further: nearly all actives have a fitted effect of over 65% in size; further: potency means the concentration at half of the fitted maximal effect
How it was run: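 Inhibition was judged from remaining ATP, measured by Ultra-Glo luciferase bioluminescence after Clk4 (25 nM) had acted on RS peptide at 1 uM ATP for 4.5 hours, room temperature.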

[12] = target: Dual specificity protein kinase CLK4 (Homo sapiens) (UniProt Q9HAZ1); assay: qHTS Assay for Inhibitors of CDC-like Kinase 4 (ADP-FP Assay) (AID 1795); settings: Transcreener ADP fluorescence polarization; series mostly up to 50 µM; further: nearly all actives have a fitted effect of over 60% in size; further: potency means the concentration at half of the fitted maximal effect
How it was run: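 Inhibition of ADP formation by 6.25 nM Clk4 is measured using 1 uM ATP and 100 uM RS repeat peptide over one hour. Produced ADP displaces a fluorescent tracer from antibody, lowering polarization.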

[13] = target: Ubiquitin carboxyl-terminal hydrolase 1 (Homo sapiens) (UniProt O94782); assay: Inhibitors of USP1/UAF1: Pilot qHTS (AID 504865); settings: purified USP1/UAF1, Ub-rhodamine cleavage fluorescence; series mostly up to 54.9 µM; further: nearly all actives have a fitted effect of over 35% in size; further: potency means the concentration at half of the fitted maximal effect
How it was run: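 Kinetic fluorescence assay: 1nM USP1/UAF1, 15 min compound preincubation, then 150nM Ub-Rho; 480/540 nm.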

[14] = Primary qHTS for small molecule stabilizers of the endoplasmic reticulum resident proteome: Secreted ER Calcium Modulated Protein (SERCaMP) assay (AID 1508630); settings: SH-SY5Y GLuc-SERCaMP (Gaussia luciferase released on ER calcium loss) secretion, thapsigargin, luminescence; series mostly up to 38.4 µM; further: on the % scale 0 is the no-effect control and ±100 the full control effect
How it was run: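 GLuc-SERCaMP-expressing SH-SY5Y cells, pretreated 16 h with compound, are challenged with thapsigargin to empty ER calcium stores; after 4 h, coelenterazine is added directly to the medium and luminescence is imaged.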

[15] = NFAT Signaling Pathway (AID 444; active means well fitted curve in either direction with a large enough effect, not every such curve was filed as active); settings: Jurkat NFAT-bla M1, carbachol, beta-lactamase ratio, 5 h; at 7.69 µM (top of the series) unless noted
How it was run: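 Read-out: CCF4 FRET ratio (460 nm/530 nm) after 1 h RT dye loading, used for %activity and AC50 from titration series. Cells: Jurkat NFAT-β-lactamase/M1 line, treated with compound plus 1 uM carbachol for 5 h, 37 °C.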

[16] = target: Cytochrome P450 2C19 (Homo sapiens) (UniProt P33261); assay: qHTS Assay for Inhibitors and Substrates of Cytochrome P450 2C19 (AID 899); settings: recombinant CYP2C19, luciferin-H EGE luminescence; series mostly up to 57.1 µM; further: potency means the concentration at half of the fitted maximal effect; nearly all actives have a fitted effect of over 60% in size
How it was run: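 Reactions contain 5nM enzyme, 10uM Luciferin-H EGE (KM) and 50mM KPO4; compound preincubates 10 min at 37C, NADPH regeneration starts turnover for 60 min. Luminescence after detection reagent gives activity.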

Sequence of Cytochrome P450 3A4 (Homo sapiens) (P08684 whole entry, looked up): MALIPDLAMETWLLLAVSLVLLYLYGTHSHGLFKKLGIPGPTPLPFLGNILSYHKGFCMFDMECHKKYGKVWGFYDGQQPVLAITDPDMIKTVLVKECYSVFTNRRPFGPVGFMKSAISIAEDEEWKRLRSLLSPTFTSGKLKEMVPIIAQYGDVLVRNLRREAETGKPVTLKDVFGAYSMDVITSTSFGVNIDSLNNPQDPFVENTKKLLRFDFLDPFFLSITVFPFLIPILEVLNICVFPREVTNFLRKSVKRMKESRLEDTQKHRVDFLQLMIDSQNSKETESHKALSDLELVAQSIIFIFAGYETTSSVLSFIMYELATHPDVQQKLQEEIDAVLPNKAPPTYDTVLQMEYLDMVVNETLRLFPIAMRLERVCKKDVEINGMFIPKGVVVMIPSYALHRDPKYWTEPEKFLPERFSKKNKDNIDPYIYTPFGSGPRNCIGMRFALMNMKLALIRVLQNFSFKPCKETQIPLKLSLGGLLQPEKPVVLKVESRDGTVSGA
Sequence of Ubiquitin carboxyl-terminal hydrolase 1 (Homo sapiens) (O94782 whole entry, looked up): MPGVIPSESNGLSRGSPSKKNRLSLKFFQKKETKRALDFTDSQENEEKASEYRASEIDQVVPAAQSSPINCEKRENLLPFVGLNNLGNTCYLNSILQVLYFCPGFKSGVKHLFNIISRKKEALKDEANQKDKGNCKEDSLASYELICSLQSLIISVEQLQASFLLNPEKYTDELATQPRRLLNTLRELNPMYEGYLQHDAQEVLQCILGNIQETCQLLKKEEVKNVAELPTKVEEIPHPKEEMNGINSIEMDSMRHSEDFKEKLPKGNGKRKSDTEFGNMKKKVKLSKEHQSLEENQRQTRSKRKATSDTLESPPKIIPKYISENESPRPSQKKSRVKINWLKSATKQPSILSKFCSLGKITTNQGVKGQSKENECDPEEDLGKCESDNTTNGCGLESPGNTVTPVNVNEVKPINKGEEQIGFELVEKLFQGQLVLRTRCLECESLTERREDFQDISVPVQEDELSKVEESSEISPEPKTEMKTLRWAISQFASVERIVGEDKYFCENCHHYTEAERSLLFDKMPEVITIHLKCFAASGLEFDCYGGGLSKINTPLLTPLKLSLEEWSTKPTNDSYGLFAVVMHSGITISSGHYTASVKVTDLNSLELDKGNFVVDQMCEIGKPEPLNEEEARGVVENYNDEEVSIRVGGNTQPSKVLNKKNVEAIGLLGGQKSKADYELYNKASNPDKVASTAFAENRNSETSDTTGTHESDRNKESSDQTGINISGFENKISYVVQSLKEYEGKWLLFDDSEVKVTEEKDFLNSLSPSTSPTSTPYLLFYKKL
Sequence of Cytochrome P450 1A2 (Homo sapiens) (P05177 whole entry, looked up): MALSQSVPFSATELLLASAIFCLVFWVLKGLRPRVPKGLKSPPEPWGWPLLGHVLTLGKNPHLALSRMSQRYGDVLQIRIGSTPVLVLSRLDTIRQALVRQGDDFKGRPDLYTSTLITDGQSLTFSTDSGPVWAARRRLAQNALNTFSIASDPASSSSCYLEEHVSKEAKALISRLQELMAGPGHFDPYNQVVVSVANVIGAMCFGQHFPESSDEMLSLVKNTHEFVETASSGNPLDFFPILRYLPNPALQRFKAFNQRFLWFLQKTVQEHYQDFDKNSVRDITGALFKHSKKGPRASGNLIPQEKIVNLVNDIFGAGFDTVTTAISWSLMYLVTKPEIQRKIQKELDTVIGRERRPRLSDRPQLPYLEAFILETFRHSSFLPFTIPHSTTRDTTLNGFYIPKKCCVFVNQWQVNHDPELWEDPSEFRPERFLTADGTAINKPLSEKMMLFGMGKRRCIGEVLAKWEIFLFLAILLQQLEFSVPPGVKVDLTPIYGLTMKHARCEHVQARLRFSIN
Sequence of Lysosomal acid glucosylceramidase (Homo sapiens) (P04062 whole entry, looked up): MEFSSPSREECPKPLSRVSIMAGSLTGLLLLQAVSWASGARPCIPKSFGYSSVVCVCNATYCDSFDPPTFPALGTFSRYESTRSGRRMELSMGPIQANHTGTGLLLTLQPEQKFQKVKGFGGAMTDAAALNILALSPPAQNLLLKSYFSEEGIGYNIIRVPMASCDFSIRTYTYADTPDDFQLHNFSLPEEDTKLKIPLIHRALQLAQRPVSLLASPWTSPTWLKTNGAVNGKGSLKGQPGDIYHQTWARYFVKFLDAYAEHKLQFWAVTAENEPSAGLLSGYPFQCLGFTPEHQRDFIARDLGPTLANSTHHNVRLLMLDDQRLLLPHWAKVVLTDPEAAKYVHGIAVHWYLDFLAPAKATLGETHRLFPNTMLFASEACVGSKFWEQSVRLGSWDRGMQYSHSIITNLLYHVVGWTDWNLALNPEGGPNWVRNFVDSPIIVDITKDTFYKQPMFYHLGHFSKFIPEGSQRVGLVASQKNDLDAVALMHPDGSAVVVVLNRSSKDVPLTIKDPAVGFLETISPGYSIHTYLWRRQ
Sequence of 3',5'-cyclic-AMP phosphodiesterase 4B (Homo sapiens) (Q07343 whole entry, looked up): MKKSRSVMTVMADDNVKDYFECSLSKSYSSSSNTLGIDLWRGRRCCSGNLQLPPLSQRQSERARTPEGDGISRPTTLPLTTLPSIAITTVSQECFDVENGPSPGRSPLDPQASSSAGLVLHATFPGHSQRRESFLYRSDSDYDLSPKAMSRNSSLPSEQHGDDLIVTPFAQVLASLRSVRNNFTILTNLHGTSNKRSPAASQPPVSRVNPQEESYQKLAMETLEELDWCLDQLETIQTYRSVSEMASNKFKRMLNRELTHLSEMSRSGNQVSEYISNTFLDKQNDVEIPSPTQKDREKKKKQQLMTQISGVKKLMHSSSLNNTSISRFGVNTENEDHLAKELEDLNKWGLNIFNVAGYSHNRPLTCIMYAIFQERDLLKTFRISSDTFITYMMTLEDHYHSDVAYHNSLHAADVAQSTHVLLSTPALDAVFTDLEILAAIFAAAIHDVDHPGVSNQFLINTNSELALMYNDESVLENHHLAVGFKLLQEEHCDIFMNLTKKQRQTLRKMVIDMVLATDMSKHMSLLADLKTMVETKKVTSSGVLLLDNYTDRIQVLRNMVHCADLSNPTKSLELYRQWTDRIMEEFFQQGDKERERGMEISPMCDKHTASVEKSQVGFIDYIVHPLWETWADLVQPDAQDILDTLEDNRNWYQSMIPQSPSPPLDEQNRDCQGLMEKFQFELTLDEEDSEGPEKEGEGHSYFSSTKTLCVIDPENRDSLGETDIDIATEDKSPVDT
Sequence of Glucocorticoid receptor (Homo sapiens) (P04150 whole entry, looked up, the tested form may be a part): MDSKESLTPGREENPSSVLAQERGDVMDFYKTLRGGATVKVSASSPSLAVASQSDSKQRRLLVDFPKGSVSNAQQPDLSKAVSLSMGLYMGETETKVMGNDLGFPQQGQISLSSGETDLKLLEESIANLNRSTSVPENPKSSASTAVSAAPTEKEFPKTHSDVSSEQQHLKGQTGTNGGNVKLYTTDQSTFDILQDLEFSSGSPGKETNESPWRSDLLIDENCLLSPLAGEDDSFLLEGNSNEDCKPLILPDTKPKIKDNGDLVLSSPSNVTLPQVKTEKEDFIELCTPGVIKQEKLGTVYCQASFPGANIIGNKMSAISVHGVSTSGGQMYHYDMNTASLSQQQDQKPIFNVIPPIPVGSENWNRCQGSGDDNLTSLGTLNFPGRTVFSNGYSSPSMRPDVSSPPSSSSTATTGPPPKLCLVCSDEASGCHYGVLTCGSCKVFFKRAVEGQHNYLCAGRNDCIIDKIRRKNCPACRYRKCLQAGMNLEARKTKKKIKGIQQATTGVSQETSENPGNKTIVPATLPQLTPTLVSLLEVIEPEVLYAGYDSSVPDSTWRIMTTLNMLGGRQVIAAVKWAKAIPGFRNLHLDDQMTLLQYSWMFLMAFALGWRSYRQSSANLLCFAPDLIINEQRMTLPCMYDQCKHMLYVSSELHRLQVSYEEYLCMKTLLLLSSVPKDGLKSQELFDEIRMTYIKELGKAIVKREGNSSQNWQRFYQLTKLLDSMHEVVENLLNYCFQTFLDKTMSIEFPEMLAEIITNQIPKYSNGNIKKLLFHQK
Sequence of Dual specificity protein kinase CLK4 (Homo sapiens) (Q9HAZ1 whole entry, looked up): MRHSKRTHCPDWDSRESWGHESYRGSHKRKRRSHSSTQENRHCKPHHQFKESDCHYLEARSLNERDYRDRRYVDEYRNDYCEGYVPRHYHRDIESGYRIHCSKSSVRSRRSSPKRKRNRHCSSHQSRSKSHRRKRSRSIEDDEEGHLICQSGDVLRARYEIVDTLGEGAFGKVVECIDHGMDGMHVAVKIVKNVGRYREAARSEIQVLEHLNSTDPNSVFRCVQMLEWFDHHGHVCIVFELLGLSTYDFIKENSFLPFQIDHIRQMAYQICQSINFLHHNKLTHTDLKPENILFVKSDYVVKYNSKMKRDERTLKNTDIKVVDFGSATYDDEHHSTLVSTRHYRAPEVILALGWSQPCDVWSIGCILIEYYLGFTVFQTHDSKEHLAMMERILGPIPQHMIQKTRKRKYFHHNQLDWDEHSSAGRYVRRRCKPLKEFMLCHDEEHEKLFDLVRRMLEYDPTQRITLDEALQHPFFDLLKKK
Sequence of Cytochrome P450 2C19 (Homo sapiens) (P33261 whole entry, looked up): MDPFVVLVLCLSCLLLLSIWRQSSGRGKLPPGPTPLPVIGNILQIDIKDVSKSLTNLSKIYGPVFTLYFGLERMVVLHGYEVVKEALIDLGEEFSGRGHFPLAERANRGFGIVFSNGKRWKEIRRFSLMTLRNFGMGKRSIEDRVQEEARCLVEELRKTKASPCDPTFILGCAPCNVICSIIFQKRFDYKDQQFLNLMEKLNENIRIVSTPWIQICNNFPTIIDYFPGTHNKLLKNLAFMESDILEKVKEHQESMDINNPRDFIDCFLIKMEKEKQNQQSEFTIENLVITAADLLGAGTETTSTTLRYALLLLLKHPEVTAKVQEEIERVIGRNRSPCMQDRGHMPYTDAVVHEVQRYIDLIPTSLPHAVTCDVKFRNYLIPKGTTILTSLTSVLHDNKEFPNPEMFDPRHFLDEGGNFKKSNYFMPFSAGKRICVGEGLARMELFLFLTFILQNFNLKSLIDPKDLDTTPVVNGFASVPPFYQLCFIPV

CNc1ncncc1-c1ccccc1C(F)(F)F
active: Potency [9] 0.794 µM
inactive: Potency [1] > 11.4 µM | activity change, negative = inhibition [2] 2.43% | Potency [3] | activity, negative = inhibition [4] 22.6% | Potency [5] > 46 µM | Potency [6] > 46 µM | Potency [7] | Potency [8] | Potency [10] | Potency [11] | Potency [12] | Potency [13] | outcome [14]

CCNc1ncc2nc(C)c(=O)n(C[C@H]3CCCO3)c2n1
active: Potency [3] 3.98 µM
inactive: Potency [1] > 11.4 µM | activity change, negative = inhibition [2] 3.27% | activity change, negative = inhibition [15] -7.96% | activity, negative = inhibition [4] -8.96% | Potency [5] > 9.22 µM | Potency [6] > 46 µM | Potency [7] | Potency [8] | Potency [11] | Potency [13] | outcome [14]

CN(C)C(=O)c1ccc(-c2nccc(NCc3cccs3)n2)cc1
active: Potency [3] 15.8 µM
inactive: Potency [1] > 11.4 µM | activity change, negative = inhibition [2] -0.866% | activity change, negative = inhibition [15] 3.58% | activity, negative = inhibition [4] -7.66% | Potency [6] > 46 µM | Potency [7] | Potency [8] | Potency [10] | Potency [11] | Potency [12] | Potency [13] | outcome [14]

COc1ccccc1CNc1cc(-c2ccoc2)ncn1
inactive: Potency [1] > 11.4 µM | activity change, negative = inhibition [2] -15.7% | activity, negative = inhibition [4] 6.29% | Potency [5] > 46 µM | Potency [6] > 46 µM | Potency [7] | Potency [8] | Potency [10] | Potency [11] | Potency [12] | Potency [13] | outcome [14]
active: Potency [3] 15.8 µM

COCCNc1nc(-c2cccc(NS(C)(=O)=O)c2)nc2ccccc12
active: Potency [3] 3.16 µM | Potency [11] 11.2 µM | Potency [12] 14.1 µM
inactive: Potency [1] > 11.4 µM | activity change, negative = inhibition [2] -25.4% | activity change, negative = inhibition [15] 22.3% | activity, negative = inhibition [4] -10.1% | Potency [5] > 46 µM | Potency [6] > 46 µM | Potency [7] | Potency [10] | outcome [14]

Clc1ccccc1-c1nc(NCc2cccs2)c2ccccc2n1
active: Potency [3] 1 µM | Potency [9] 6.31 µM | Potency [16] 7.94 µM | Potency [11] 7.94 µM | Potency [12] 12.6 µM | Potency [13] 14.1 µM
inactive: activity change, negative = inhibition [15] -8.75% | activity, negative = inhibition [4] 0.228% | Potency [5] > 46 µM | Potency [6] > 46 µM | Potency [7] | Potency [10] | outcome [14]
